For some of these results: Potency and affinity values are given separately.
What was measured:
Set-up in all cases: scale not given: direction of the effect not stated beside the values
[1] = target: Protein translocase subunit SecA (Escherichia coli (strain K12)) (UniProt P10408); test: Assay to Identify E. coli SecA ATPase Inhibitors; assay type: functional; conditions: 30 µM
[2] = target: T1, Ubiquitin-activating enzyme e1, putative (Leishmania donovani (strain BPK282A1)) (UniProt E9BSI1); test: Leishmania donovani Ubiquitin Activating Enzyme (LdE1); assay type: functional; conditions: 30 µM
T1 sequence (whole entry): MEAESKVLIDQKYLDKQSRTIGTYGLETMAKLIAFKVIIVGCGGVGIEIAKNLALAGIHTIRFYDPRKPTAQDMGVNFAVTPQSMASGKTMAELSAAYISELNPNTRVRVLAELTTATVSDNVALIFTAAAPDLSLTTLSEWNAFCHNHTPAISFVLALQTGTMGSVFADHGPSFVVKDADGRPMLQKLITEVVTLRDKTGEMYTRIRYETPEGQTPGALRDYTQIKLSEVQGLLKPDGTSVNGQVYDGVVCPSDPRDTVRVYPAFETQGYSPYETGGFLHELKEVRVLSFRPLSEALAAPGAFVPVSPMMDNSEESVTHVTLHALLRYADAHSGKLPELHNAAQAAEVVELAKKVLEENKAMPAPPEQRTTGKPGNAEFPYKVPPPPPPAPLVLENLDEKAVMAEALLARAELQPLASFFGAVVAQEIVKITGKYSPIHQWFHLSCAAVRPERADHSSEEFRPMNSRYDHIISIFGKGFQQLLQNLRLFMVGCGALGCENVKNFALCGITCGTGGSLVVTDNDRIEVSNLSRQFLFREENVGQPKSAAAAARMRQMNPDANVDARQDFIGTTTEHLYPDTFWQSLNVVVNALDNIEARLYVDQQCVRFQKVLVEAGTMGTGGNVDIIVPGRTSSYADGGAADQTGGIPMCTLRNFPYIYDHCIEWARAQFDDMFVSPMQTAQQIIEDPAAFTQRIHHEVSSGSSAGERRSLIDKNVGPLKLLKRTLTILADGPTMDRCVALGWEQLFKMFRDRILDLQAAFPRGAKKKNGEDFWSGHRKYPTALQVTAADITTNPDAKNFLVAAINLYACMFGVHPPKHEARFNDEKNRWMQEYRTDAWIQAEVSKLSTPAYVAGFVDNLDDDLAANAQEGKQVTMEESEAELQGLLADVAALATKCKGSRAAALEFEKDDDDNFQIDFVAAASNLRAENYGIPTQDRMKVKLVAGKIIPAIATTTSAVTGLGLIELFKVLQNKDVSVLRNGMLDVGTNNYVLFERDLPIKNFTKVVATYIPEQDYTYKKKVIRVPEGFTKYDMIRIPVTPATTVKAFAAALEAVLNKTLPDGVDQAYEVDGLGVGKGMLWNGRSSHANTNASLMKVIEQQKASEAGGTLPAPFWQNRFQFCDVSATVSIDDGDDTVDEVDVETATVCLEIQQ

[3] = target: Sialic acid-binding Ig-like lectin 9 (Homo sapiens) (UniProt Q9Y336); test: Hs-Siglec9 ALPHAscreen SOP 20170721; conditions: 10 µM
Chain of Sialic acid-binding Ig-like lectin 9 (Homo sapiens) (Q9Y336 whole entry): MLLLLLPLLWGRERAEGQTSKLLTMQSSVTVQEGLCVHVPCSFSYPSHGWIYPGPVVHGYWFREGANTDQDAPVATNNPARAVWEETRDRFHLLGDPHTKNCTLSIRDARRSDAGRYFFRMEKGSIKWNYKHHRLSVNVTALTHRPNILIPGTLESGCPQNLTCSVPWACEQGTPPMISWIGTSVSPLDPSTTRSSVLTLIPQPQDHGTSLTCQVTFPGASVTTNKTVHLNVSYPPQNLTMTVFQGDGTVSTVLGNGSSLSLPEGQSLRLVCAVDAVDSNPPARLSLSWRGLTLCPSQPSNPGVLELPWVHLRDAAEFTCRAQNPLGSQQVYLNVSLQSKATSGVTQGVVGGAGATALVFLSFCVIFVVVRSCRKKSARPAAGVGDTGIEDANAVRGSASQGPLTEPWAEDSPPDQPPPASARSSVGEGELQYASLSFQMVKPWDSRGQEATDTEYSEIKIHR

Trypanosoma cruzi = test: Trypanosoma cruzi phosphomannomutase and mannose-1-phosphate guanylyltransferase assay; assay type: functional; conditions: 10 µM
[4] = target: T2, Arginase-2, mitochondrial (Homo sapiens) (UniProt P78540); test: in vitro enzyme assay to detect the production of urea directly proportional to the activity of Arginase II; assay type: functional; conditions: 33.3 µM; also: in the data most compounds retested in dose-response had high values
T2 sequence (whole entry): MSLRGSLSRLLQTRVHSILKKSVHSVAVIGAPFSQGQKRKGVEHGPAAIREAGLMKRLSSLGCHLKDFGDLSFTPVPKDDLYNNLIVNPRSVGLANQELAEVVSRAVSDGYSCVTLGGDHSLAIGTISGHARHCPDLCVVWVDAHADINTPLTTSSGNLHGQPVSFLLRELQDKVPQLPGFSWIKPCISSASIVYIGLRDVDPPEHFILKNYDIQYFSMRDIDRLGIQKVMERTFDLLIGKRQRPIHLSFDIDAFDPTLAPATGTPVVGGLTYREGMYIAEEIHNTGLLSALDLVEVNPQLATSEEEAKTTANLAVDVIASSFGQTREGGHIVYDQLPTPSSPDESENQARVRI

[5] = target: T3, Proteasome subunit beta (Trypanosoma cruzi) (UniProt O96673); test: Trypanosoma cruzi proteasome chymotrypsin-like activity (TcProtChymo) assay.; also: in the data most compounds retested in dose-response had high values; assay type: functional; conditions: 9.37 µM
T3 sequence (whole entry): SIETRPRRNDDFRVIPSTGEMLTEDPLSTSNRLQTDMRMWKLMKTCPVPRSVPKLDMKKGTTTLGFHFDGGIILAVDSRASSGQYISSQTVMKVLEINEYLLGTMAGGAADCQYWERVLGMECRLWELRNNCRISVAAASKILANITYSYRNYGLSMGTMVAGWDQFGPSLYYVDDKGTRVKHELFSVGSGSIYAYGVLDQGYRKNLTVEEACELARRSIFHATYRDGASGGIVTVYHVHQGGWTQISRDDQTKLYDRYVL

Homo sapiens = species: Homo sapiens; test: To identify inhibition of the IFN signalling (Jak-Stat) pathway via expression of an eGFP reporter gene under the control of an IFN-stimulated response element (ISRE) containing MxA promoter.; assay type: functional; conditions: 30 µM
[6] = target: T4, Tyrosyl-tRNA synthetase, putative (Trypanosoma cruzi (strain CL Brener)) (UniProt Q4DSP6); test: Trypanosoma cruzi tyrosyl tRNA synthetase (TcYRS) _High Tyrosine SOP; assay type: functional; conditions: 30 µM; also: in the data most compounds retested in dose-response had high values
T4 sequence (whole entry): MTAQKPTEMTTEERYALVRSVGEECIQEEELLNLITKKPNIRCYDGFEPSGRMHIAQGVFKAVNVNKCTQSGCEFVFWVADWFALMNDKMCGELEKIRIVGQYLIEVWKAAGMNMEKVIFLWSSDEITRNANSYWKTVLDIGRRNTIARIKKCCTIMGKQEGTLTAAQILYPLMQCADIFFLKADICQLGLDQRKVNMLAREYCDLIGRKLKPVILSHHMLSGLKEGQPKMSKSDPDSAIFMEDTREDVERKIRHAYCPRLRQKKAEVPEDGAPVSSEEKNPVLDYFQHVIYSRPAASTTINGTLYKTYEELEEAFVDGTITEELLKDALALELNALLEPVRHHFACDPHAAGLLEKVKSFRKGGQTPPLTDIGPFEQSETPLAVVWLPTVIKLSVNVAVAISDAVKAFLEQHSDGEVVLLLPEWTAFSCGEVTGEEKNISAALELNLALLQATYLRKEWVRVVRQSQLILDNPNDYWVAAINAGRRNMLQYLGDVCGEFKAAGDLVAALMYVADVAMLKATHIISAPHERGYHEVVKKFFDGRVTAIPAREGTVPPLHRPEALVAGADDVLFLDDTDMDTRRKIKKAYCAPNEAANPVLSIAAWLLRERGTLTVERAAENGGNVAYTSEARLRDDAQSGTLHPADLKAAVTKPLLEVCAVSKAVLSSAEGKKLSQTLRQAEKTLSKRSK

[7] = target: T4, Tyrosyl-tRNA synthetase, putative (Trypanosoma cruzi (strain CL Brener)); test: Trypanosoma cruzi tyrosyl tRNA synthetase (TcYRS) SOP; assay type: functional; conditions: 30 µM
[8] = target: Chromo domain-containing protein 1 (Saccharomyces cerevisiae (strain ATCC 204508 / S288c) (Baker's yeast)) (UniProt P32657); test: ScCHD-1 Enzyme Inhibition Assay; assay type: functional; conditions: 30 µM; also: in the data most compounds retested in dose-response had high values
Chain of Chromo domain-containing protein 1 (Saccharomyces cerevisiae (strain ATCC 204508 / S288c) (Baker's yeast)) (P32657 whole entry, the tested form may be a part): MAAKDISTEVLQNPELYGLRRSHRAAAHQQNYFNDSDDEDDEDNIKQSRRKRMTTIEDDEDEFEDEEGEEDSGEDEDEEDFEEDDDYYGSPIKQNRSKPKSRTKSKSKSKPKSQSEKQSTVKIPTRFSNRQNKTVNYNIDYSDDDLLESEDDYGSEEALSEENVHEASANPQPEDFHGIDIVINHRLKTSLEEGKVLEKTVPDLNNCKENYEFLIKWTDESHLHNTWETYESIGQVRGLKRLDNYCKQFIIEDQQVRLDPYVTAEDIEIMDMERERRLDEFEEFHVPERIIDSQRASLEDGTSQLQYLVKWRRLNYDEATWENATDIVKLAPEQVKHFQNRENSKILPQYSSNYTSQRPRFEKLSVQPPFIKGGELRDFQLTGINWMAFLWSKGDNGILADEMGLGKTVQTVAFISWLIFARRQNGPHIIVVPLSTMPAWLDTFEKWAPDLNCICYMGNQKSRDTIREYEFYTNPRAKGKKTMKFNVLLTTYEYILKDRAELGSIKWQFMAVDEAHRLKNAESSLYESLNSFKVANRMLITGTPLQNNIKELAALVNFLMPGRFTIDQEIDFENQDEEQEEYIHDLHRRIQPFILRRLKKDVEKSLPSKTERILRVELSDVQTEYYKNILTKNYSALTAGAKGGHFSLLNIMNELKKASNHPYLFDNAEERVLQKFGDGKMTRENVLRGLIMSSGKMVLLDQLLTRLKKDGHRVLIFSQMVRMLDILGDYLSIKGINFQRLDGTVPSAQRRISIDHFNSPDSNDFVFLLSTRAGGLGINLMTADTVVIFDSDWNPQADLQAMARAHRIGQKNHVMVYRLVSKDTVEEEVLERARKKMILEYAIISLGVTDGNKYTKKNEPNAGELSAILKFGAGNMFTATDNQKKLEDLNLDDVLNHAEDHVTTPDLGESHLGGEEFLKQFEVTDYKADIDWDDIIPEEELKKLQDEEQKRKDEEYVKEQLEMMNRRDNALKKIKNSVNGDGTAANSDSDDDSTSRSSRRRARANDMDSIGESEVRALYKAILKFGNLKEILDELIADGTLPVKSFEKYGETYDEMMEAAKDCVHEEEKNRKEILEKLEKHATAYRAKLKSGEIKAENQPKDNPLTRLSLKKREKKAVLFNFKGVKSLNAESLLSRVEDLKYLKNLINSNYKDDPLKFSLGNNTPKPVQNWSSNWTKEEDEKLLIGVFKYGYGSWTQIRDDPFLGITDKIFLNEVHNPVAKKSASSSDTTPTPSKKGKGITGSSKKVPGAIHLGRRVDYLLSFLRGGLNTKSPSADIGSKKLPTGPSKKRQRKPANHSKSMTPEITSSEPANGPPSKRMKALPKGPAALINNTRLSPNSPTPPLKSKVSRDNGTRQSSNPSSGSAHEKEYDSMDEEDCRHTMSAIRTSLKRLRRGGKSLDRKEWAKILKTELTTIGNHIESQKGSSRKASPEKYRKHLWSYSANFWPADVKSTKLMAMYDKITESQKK

Chain of Protein translocase subunit SecA (Escherichia coli (strain K12)) (P10408 whole entry): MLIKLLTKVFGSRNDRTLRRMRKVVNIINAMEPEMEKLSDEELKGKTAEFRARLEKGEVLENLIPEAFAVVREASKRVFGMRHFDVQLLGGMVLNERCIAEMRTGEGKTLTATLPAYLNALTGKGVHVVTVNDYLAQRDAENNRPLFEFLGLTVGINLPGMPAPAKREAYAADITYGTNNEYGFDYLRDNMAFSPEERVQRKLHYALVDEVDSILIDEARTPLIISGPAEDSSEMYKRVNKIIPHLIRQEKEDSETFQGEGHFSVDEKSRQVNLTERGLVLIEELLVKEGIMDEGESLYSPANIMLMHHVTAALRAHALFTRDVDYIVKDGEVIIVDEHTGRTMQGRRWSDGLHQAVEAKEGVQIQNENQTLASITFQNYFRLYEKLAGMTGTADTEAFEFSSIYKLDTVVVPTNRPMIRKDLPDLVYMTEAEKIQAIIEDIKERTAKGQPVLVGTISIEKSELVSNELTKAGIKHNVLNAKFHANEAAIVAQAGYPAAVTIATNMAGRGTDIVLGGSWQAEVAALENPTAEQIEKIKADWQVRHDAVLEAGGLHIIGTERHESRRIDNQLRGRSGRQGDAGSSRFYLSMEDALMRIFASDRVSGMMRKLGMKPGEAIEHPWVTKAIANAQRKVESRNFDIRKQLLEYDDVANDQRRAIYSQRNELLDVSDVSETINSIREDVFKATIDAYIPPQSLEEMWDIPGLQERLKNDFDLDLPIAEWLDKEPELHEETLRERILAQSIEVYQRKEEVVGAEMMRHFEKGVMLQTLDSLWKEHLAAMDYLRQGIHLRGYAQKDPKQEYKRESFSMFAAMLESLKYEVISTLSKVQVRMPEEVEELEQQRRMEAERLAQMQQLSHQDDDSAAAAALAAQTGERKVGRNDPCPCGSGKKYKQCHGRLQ

Cc1ccc(CN2CCC(c3nnc(CN4CCCCC4)n3C)CC2)o1
Percent Effect [1]: -5.23%
Percent Effect [2]: 0%
Percent Effect [3]: 2.13%
Percent Effect (Trypanosoma cruzi): -0.873%
Percent Effect [4]: -0.35%
Percent Effect [5]: 5.99%
Percent Effect (Homo sapiens): 1.11%
Percent Effect [6]: 1.6%
Percent Effect [7]: 4.88%
Percent Effect [8]: 3.06%

CC(C)(C)c1cn2nc(N3CCOC(Cn4cncn4)C3)sc2n1 (centres undefined)
Percent Effect [1]: -1.88%
Percent Effect [2]: 23.1%
Percent Effect [3]: -8.45%
Percent Effect (Trypanosoma cruzi): 7.79%
Percent Effect [4]: -2.46%
Percent Effect [5]: 12.4%
Percent Effect (Homo sapiens): 13.8%
Percent Effect [6]: 3.35%
Percent Effect [7]: 22.9%
Percent Effect [8]: -5.11%

CC(C)(C)c1n[nH]c(C2CN(C(=O)CCc3cscn3)CCO2)n1 (centres undefined)
Percent Effect [1]: -2.17%
Percent Effect [2]: 7.69%
Percent Effect [3]: 15.8%
Percent Effect (Trypanosoma cruzi): 4.41%
Percent Effect [4]: 5.33%
Percent Effect [5]: 0.597%
Percent Effect (Homo sapiens): 6.37%
Percent Effect [6]: 3.35%
Percent Effect [7]: 13.2%
Percent Effect [8]: -1.16%

CN(C)c1cc(C(=O)N2CCN(c3cnccn3)CC2)ccn1
Percent Effect [1]: -1.53%
Percent Effect [2]: 10.3%
Percent Effect [3]: 0.94%
Percent Effect (Trypanosoma cruzi): 3.1%
Percent Effect [4]: 2.46%
Percent Effect [5]: 3.16%
Percent Effect (Homo sapiens): 3.38%
Percent Effect [6]: 5.26%
Percent Effect [7]: 10.8%
Percent Effect [8]: -7.53%

O=C(NCCn1ccnc1)N1CCCC1c1ccsc1 (centres undefined)
Percent Effect [1]: -1.45%
Percent Effect [2]: 10.3%
Percent Effect [3]: -12.8%
Percent Effect (Trypanosoma cruzi): 8.73%
Percent Effect [4]: 1.64%
Percent Effect [5]: 17.7%
Percent Effect (Homo sapiens): -7.37%
Percent Effect [6]: 6.22%
Percent Effect [7]: 20.5%
Percent Effect [8]: -4.56%

Cc1c[nH]cc1C(=O)N1CCN(CCc2cccs2)CC1
Percent Effect [1]: -4.85%
Percent Effect [2]: 5.13%
Percent Effect [3]: -6.52%
Percent Effect (Trypanosoma cruzi): 3.29%
Percent Effect [4]: 2.05%
Percent Effect [5]: -3.67%
Percent Effect (Homo sapiens): 3.15%
Percent Effect [6]: 5.26%
Percent Effect [7]: 8.43%
Percent Effect [8]: 0.816%

CC(NC(=O)c1cc(Br)c2c(c1)OCCO2)C(N)=O (centres undefined)
Percent Effect [1]: -7.52%
Percent Effect [2]: 18.7%
Percent Effect [3]: 6.37%
Percent Effect (Trypanosoma cruzi): 5.82%
Percent Effect [4]: -3.55%
Percent Effect [5]: 17.9%
Percent Effect (Homo sapiens): 0.842%
Percent Effect [6]: 2.63%
Percent Effect [7]: 10.3%
Percent Effect [8]: 77.7%

CCOc1ncccc1CNC(=O)Nc1ccc(N(C)C)nc1
Percent Effect [1]: -5.71%
Percent Effect [2]: 2.6%
Percent Effect [3]: -6.42%
Percent Effect (Trypanosoma cruzi): -9.89%
Percent Effect [4]: -2.66%
Percent Effect [5]: 15.3%
Percent Effect (Homo sapiens): 13.9%
Percent Effect [6]: 0.98%
Percent Effect [7]: 4.71%
Percent Effect [8]: -9.6%

CCc1nnc2n1CCN(Cc1nc(-c3ccoc3)no1)C2
Percent Effect [1]: -4.35%
Percent Effect [2]: 5.13%
Percent Effect [3]: 5.33%
Percent Effect (Trypanosoma cruzi): 4.22%
Percent Effect [4]: 1.64%
Percent Effect [5]: 9.47%
Percent Effect (Homo sapiens): -10.4%
Percent Effect [6]: 12%
Percent Effect [7]: 22.9%
Percent Effect [8]: -4.51%

COCCOc1cccc(C(=O)N2CCCC(n3ccnc3C)C2)c1 (centres undefined)
Percent Effect [1]: -2.56%
Percent Effect [2]: 13%
Percent Effect [3]: 8.18%
Percent Effect (Trypanosoma cruzi): 4.85%
Percent Effect [4]: -2.25%
Percent Effect [5]: 0.877%
Percent Effect (Homo sapiens): 1.8%
Percent Effect [6]: 0%
Percent Effect [7]: 18.8%
Percent Effect [8]: -12.3%

Cc1[nH]/c(=N\C(=O)c2csc(NC3CC3)n2)sc1C
Percent Effect [1]: -5.11%
Percent Effect [2]: 8.11%
Percent Effect [3]: -0.99%
Percent Effect (Trypanosoma cruzi): -1.84%
Percent Effect [4]: -1.75%
Percent Effect (Homo sapiens): 10.7%
Percent Effect [6]: 11.2%
Percent Effect [7]: 14.6%
Percent Effect [8]: 14.5%

CNC(=O)CCCNCc1c(C)nn(C)c1N(C)C
Percent Effect [1]: -0.3%
Percent Effect [2]: 0%
Percent Effect [3]: 14.5%
Percent Effect (Trypanosoma cruzi): 1.22%
Percent Effect [4]: 2.87%
Percent Effect [5]: 2.3%
Percent Effect (Homo sapiens): -12.6%
Percent Effect [6]: 2.39%
Percent Effect [7]: 1.21%
Percent Effect [8]: -2.02%

O=C(Cc1ccccc1Cl)N1CCCC(n2cncn2)C1 (centres undefined)
Percent Effect [1]: -7.8%
Percent Effect [2]: 5.13%
Percent Effect [3]: 0.737%
Percent Effect (Trypanosoma cruzi): -2.91%
Percent Effect [4]: 4.51%
Percent Effect [5]: -2.65%
Percent Effect (Homo sapiens): 22.2%
Percent Effect [6]: 2.39%
Percent Effect [7]: 8.43%
Percent Effect [8]: 1.66%

O=C(NCC1COCc2c(-c3cccnc3)nnn2C1)c1cccs1 (centres undefined)
Percent Effect [1]: -1.54%
Percent Effect [2]: 9.09%
Percent Effect [3]: -6.14%
Percent Effect (Trypanosoma cruzi): -8.28%
Percent Effect [4]: -12.2%
Percent Effect [5]: 13%
Percent Effect (Homo sapiens): 4.75%
Percent Effect [6]: 10%
Percent Effect [7]: 10.3%
Percent Effect [8]: -4.23%
